# High-throughput results deposited in PubChem BioAssay by several laboratories.
# NPR1 activator = GC-A (human) enzyme activation; P16066; HEK293 GC-A cells, cGMP TR-FRET, EC30 ANP; 0% at EC30 ANP, 100% saturating ANP; activation, % at 10 µM; 370,000 tested, 0.14% active; AID 1671463; in the data active = activation above about 40%
# Target sequence (P16066 whole entry, looked up): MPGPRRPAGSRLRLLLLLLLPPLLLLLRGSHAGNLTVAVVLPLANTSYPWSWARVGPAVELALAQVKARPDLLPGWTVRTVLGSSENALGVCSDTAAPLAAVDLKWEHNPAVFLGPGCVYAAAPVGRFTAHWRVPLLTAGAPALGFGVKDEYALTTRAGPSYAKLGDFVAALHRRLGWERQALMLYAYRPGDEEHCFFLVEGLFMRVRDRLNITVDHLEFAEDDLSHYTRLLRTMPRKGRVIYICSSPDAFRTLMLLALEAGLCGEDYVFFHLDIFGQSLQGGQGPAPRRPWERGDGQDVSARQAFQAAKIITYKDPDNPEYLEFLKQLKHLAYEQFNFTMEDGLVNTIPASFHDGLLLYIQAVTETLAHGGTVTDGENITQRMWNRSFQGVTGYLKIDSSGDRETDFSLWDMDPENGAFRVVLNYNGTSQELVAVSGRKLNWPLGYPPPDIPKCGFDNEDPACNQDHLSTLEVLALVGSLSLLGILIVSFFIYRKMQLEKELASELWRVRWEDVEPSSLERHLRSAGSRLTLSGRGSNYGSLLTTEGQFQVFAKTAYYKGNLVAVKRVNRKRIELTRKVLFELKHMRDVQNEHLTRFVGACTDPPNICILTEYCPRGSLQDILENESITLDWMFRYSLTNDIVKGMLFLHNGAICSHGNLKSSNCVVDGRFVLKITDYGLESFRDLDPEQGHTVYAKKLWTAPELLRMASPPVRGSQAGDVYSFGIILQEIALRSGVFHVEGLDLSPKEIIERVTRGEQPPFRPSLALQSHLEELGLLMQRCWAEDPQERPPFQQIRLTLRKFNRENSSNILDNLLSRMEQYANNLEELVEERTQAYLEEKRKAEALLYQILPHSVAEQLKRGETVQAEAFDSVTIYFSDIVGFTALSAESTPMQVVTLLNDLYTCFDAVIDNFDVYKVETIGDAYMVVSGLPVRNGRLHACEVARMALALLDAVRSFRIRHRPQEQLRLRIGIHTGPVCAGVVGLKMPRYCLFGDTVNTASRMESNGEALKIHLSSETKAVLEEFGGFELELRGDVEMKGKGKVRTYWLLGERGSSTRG
# ALR inh = human ALR oxidase inhibition via reduced H2O2; P55789; purified ALR, DTT oxidation, H2O2 HRP-luminol luminescence; inhibition, % (test concentration not listed); 290,000 tested, 3.8% active;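 active = mean replicate inhibition above about 79%, with every replicate also reaching it, limit read from the data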
# HDAC3 inhib = human HDAC3 inhibition | recombinant HDAC3, fluorogenic peptide/trypsin coupled, fluorescence | inhibition, % at 8.3 µM | 320,000 tested, 0.15% active; in the data active = inhibition above about 26%, passing the limit was not always enough
# GC-B act = GC-B (human) receptor activation; 370,000 tested, 0.11% active; activation, % at 10 µM; HEK293-GC-B cells, CNP EC30, cGMP TR-FRET; 0% at EC30 CNP, 100% saturating CNP;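 active = activation at 10 µM reaching about 35% in either raw or pattern-adjusted values, limit read from the data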
# Active calls of the source: *; ? = inconclusive; . = no result given. Shown is part of a subset that was picked to be rich in hits.
SMILES,NPR1 activator,ALR inh,HDAC3 inhib,GC-B act
Cc1nc(C(F)(F)F)ccc1C(=O)N1CCC1(C)C(=O)NS(C)(=O)=O (stereo not given),1,.,.,3
O=C(c1cnn2c(-c3ccccc3)cc(-c3ccccc3)nc12)N1CCN(Cc2ccccc2)CC1,30,-2,-2,35*
O=C1c2[nH]nc(-c3ccccc3)c2C(c2cccc(C(F)(F)F)c2)N1c1ccccc1 (stereo not given),-20,.,.,-15
COc1cc(NS(=O)(=O)c2ccc(NC(=O)COc3ccccc3Cl)cc2)nc(OC)n1,0,93*,0,4
NS(=O)(=O)c1ccc(Nc2nc(-c3ccc(F)cc3)cs2)cc1,-11,46,4,-13
COc1ccc(-c2c(NC(=O)c3ccco3)n(-c3ccc(C)cc3)nc(C)c2=O)cc1,2,-31,-2,5
Cc1c(O)ccc(NS(=O)(=O)c2ccccc2)c1C,-2,99*,-7,3
C/C(=N/NC(=O)CN1CCN(S(=O)(=O)c2ccc(C)cc2)CC1)c1ccco1,3,-4,.,2
CCOc1ccc(-n2c(SCC(=O)Nc3ccc4c(c3)OCCO4)nnc2-c2ccncc2)cc1,-2,.,.,3
O=C(O)c1[nH]c2ccccc2c1-c1ccccc1,3,98*,-6,5
COc1ccc(NC2c3ncccc3C(=O)N2Cc2cccs2)cc1 (stereo not given),3,96*,10,-3
COc1ccc(N2CCN(C(=O)NC3CCCCC3)CC2)cc1,6,81*,7,0
O=C(Nc1ccc(C(F)(F)F)cc1)OC1CC2CC1[C@H]1CCCCN1[C@H]2Cc1ccccc1 (stereo not given in full),-2,.,.,3
O=C(O)c1ccc2c(=O)n3c(nc2c1)/C(=C/c1ccc(F)cc1)CC3,4,.,0,-4
COCCn1c(=S)[nH]c2cc(C(=O)NCC3CCCO3)ccc2c1=O (stereo not given),4,98*,0,-4
O=C(Oc1cccc(/C=N/Nc2nc(Nc3ccccc3)nc(N3CCOCC3)n2)c1)c1ccco1,6,-9,10,3
CCOC(=O)CSc1nc2sc3c(c2c(=O)n1C1CCCCC1)CCN(C)C3,10,100*,6,2
CN(C)CC(=O)Nc1nc(-c2ccccc2)cs1,8,5,-2,7
CCC(C)C(=O)N1CCc2cc(-c3csc(N)n3)ccc21 (stereo not given),-6,98*,8,-4
O=c1ccc(-c2ccc(S(=O)(=O)N3CCN(c4ccccc4)CC3)o2)n[nH]1,-23,3,3,-1
CC(=O)Oc1ccc(N2C(=O)C3C4C=CC(C5CC45)C3C2=O)cc1[N+](=O)[O-] (stereo not given),-4,1,-1,-5
CN1CCN(C(=O)CCCN2C(=O)/C(=C/c3ccccc3)SC2=S)CC1,-3,3,3,0
Nc1nc(-c2ccc3c(c2)CCCC3)cs1,0,99*,-5,5
Cc1cccc(Nc2nnc(-c3ccc(N4CCOCC4)c([N+](=O)[O-])c3)c3ccccc23)c1,32,-12,10,48*
CC(=O)Oc1ccccc1C(=O)N1CCN(S(=O)(=O)c2ccc3ccccc3c2)CC1,-11,.,1,-2
SMILES,NPR1 activator,ALR inh,HDAC3 inhib,GC-B act
CC(C)(C)NC(=O)NC(=O)CN1CCCc2ccccc21,-2,96*,3,0
COc1ccccc1Cn1c(-c2ccccc2OC)nc2ccccc21,-24,-6,0,-15
Cc1c(NC(=S)/C=C2\N(C)c3ccccc3C2(C)C)c(=O)n(-c2ccccc2)n1C,-4,95*,8,8
COc1ccc(NC(=S)NNC(=O)c2ccco2)c(OC)c1,0,77*,-1,0
CCc1c(C2(O)CCCCC2)[nH]c2ccc(C(F)(F)F)cc12,0,1,?,-6
COc1ccc(NC(=O)C(c2ccncc2)n2c(=O)c(-c3ccco3)nc3ccccc32)cc1 (stereo not given),8,.,.,4
Cc1ccc2sc(N(CCCN(C)C)C(=O)CCS(=O)(=O)c3ccccc3)nc2c1C,-20,98*,-5,-11
O=C(CSc1nc2[nH]ncc2c(=O)[nH]1)Nc1ccccc1,2,-4,-4,2
S=c1[nH]cc(-c2ccccc2)[nH]1,-3,99*,-51,-2
CC(C)(C)c1ccc(C(=O)N2CCC(=O)N(C(CO)Cc3ccccc3)CC2)cc1 (stereo not given),1,.,1,8
COc1ccc(NC2CCCN(C(=O)CCN3CCCO3)C2)cc1 (stereo not given),2,96*,-1,-1
O=C(Nc1ccc(-c2noc(COc3ccccc3Cl)n2)cc1)c1ccco1,2,-6,2,-6
COc1ccccc1CNc1nc2ccccc2n1CCN1CCCCC1,-17,98*,5,-14
O=S(=O)(c1ccc(Cl)c(NC(=S)Nc2ccccc2N2CCOCC2)c1)N1CCOCC1,1,98*,-5,11
COc1ccc(S(=O)(=O)NC2CCCCCC2)cc1C(N)=O,5,-6,-6,2
Cc1cccc(NC(=O)C(=O)N/N=C/c2ccncc2)c1,-1,-9,3,0
CCc1ccccc1NC(=O)/C(=C/c1ccco1)c1ccccc1,-4,5,13,-2
CCN(Cc1nc2cc(Cl)ccc2c(=O)[nH]1)C(=O)c1cccc(OCc2c(C)noc2C)c1,-3,-4,-4,-5
Cc1ccc(Sc2cnn(-c3ccccc3)c(=O)c2Cl)cc1,-3,62,7,-1
CC(=O)Nc1c(C(=O)O)[nH]c2ccccc12,0,7,0,6
Cc1ccn2cc(-c3ccc(Br)cc3)nc2c1,3,.,-7,-7
COc1ccc(N2CCN(C(=O)C34CCC(C)(C(=O)C3)C4(C)C)CC2)cc1 (stereo not given),5,44,-3,7
COc1ccc(/C=N\NC(=O)CNC(=O)C2COc3ccccc3O2)cc1[N+](=O)[O-] (stereo not given),2,-11,2,-3
O=C(CSC1=NC2(CCCCCC2)N=C1c1ccccc1)Nc1ccc2c(c1)OCCO2,-3,98*,13,3
S=c1[nH]nc(-c2ccco2)n1/N=C/c1ccccn1,.,98*,0,.
SMILES,NPR1 activator,ALR inh,HDAC3 inhib,GC-B act
CC(=O)Nc1ccc(NC2CCCCC2NS(=O)(=O)c2ccc(Cl)cc2)cc1 (stereo not given),-7,99*,-6,3
O=C(Cn1cnc2ccccc2c1=O)N1CCCCC1,-4,.,.,-2
O=C(c1ccncc1)N1CC[C@H]2[C@H](CCCN2Cc2ccccc2)C1,-2,.,.,2
COc1ccc(/C=N/NC(=O)OC(C)(C)C)cc1OC,-1,95*,5,2
Oc1cccc(Nc2nc(-c3ccccc3Cl)nc3ccccc23)c1,7,88*,4,0
CC(=O)c1ccc(N(C)C)cc1,0,-11,4,3
CCCC(=O)Nc1cc(S(=O)(=O)N(CC)CC)ccc1Cl,3,98*,-3,4
C[C@H]1CN([C@@H](C)CO)S(=O)(=O)c2ccc(Br)cc2O[C@H]1CN(C)C(=O)C1CCC1,-24,.,.,-16
O=C(CN1CCN(S(=O)(=O)c2ccc3c(c2)OCCCO3)CC1)N1CCc2ccccc21,-2,.,.,-7
